Experiments:
Experiment in all cases: PBM binding z-score (relative to random genomic background probes); higher = stronger binding; sequences stand for … in GC…GCGATTGACAGCGTAGAATGAAGG
[1] = test system: FXR:RXRa (NR concentration 270 nM, RXRa partner concentration 90 nM)
Outline: (§1)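 Custom Agilent 4×180K protein-binding microarrays carried double-stranded probes, each with a 34-nt variable region. These regions held direct-repeat seeds, single-nucleotide variants, half-site ablations and random human genomic background sequences. Ligand-free nuclear receptor dimers were incubated on the arrays for 1 h, antibodies against each partner (one per run) detected binding, and scanned fluorescence was regression-normalized. Binding z-scores take the random background probes as reference.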

[2] = test system: LXRa:RXRa (NR concentration 270 nM, RXRa partner concentration 90 nM)
Outline: as §1

[3] = test system: LXRa homodimer (NR concentration 270 nM)
Outline: as §1

[4] = test system: LXRb:RXRa (NR concentration 270 nM, RXRa partner concentration 90 nM)
Outline: as §1

[5] = test system: LXRb homodimer (NR concentration 270 nM)
Outline: as §1

[6] = test system: PPARa:RXRa (NR concentration 270 nM, RXRa partner concentration 90 nM)
Outline: as §1

[7] = test system: PPARg:RXRa (NR concentration 180 nM, RXRa partner concentration 90 nM)
Outline: as §1

[8] = test system: PPARg:RXRa 270nM:90nM, anti-RXR (NR concentration 270 nM, RXRa partner concentration 90 nM)
Outline: as §1

[9] = test system: PPARg:RXRa 30nM:10nM, anti-RXR (NR concentration 30 nM, RXRa partner concentration 10 nM)
Outline: as §1

[10] = test system: PPARg:RXRa 90nM:30nM, anti-RXR (NR concentration 90 nM, RXRa partner concentration 30 nM)
Outline: as §1

[11] = test system: PPARg:RXRa DBDmut IVT, anti-RXR (DBD mutation: RXRa K156A/R161A, NR concentration 270 nM, RXRa partner concentration 90 nM)
Outline: as §1

[12] = test system: PPARg:RXRa IVT, anti-PPARg (NR concentration 270 nM, RXRa partner concentration 90 nM)
Outline: as §1

[13] = test system: PPARg DBDmut:RXRa IVT, anti-PPARg (DBD mutation: PPARg1 K132A/R137A, NR concentration 270 nM, RXRa partner concentration 90 nM)
Outline: as §1

[14] = test system: PPARg DBDmut IVT, anti-PPARg (DBD mutation: PPARg1 K132A/R137A, NR concentration 270 nM)
Outline: as §1

[15] = test system: PPARg homodimer (NR concentration 180 nM)
Outline: as §1

[16] = test system: PXR:RXRa (NR concentration 270 nM, RXRa partner concentration 90 nM)
Outline: as §1

[17] = test system: PXR homodimer (NR concentration 270 nM)
Outline: as §1

[18] = test system: RARa:RXR (NR concentration 270 nM, RXRa partner concentration 90 nM)
Outline: as §1

[19] = test system: RARa homodimer (NR concentration 270 nM)
Outline: as §1

[20] = test system: RARb:RXRa (NR concentration 270 nM, RXRa partner concentration 90 nM)
Outline: as §1

Sequence | PBM binding z-score [1] | PBM binding z-score [2] | PBM binding z-score [3] | PBM binding z-score [4] | PBM binding z-score [5] | PBM binding z-score [6] | PBM binding z-score [7] | PBM binding z-score [8] | PBM binding z-score [9] | PBM binding z-score [10] | PBM binding z-score [11] | PBM binding z-score [12] | PBM binding z-score [13] | PBM binding z-score [14] | PBM binding z-score [15] | PBM binding z-score [16] | PBM binding z-score [17] | PBM binding z-score [18] | PBM binding z-score [19] | PBM binding z-score [20]
TCTAGCAGGCCAGAGGGCCACTCAAGAGGTACGG | -0.266 | -0.338 | -0.799 | -0.58 | -1.64 | 0.104 | 0.795 | 1.97 | 1.77 | 1.71 | 0.914 | -0.0389 | -0.285 | -0.851 | -0.331 | -0.535 | -0.284 | -0.732 | -0.342 | 0.248
TCATATAGGTAAAAGGTGAACGTCGGTGTGGTAA | 2.13 | 2 | 0.308 | 1.96 | 0.0983 | 5.54 | 9.49 | 8.84 | 8.77 | 9.46 | 5.71 | 5.6 | 1.12 | 1.53 | 1.65 | 1.86 | 0.862 | 2.9 | 1.07 | 2.15
CCTACTGGGCCAAGGTCATGGATCAGTCAAAGCA | 3.04 | 3.08 | 0.47 | 3.01 | -0.724 | 4.32 | 4.52 | 4.76 | 1.8 | 3.69 | 3.36 | 4.9 | -0.856 | -0.00696 | 0.941 | 3.26 | 0.388 | 3.81 | 0.247 | 3.53
TGAAAGAGGTTAAAGATCAGGGAACGTGGCGTCG | 3.91 | 3.07 | 0.208 | 2.03 | 0.261 | 4.59 | 4.87 | 5.44 | 3.46 | 5.15 | 0.975 | 2 | 0.776 | -0.385 | 1.36 | 2.29 | 0.0556 | 3.68 | 0.0643 | 2.67
TTACCAAGGTGAGGTGAGGTCGTTGATCCAACTC | 2.75 | 1.64 | -0.251 | 1.2 | -0.802 | 2.03 | 0.585 | 1.25 | 0.427 | 0.705 | 1.36 | 2.9 | -0.05 | -0.0548 | 0.645 | 4.64 | 0.773 | 2.2 | -0.25 | 1.93
ACAGACAGGTGAGTAAAGGTAACTCAGCTGGACG | 0.171 | 0.4 | -0.568 | -0.0938 | -0.506 | 0.95 | 1.25 | 1.64 | 0.681 | 1.27 | 0.353 | 1.07 | 0.151 | -0.231 | -0.162 | 0.082 | -0.77 | 1.06 | -0.0924 | 0.798
